Records with an inconclusive call do not appear. Activity calls are given as the source filed them. The call rests on the fitted dose curve; in most records, active means well fitted curve in the direction sought with a large enough effect; inconclusive means small, poorly fitted or top-dose-only effect, or another doubt; inactive means no such curve, though single readings can be large; an effect the other way counts as inactive or inconclusive.
Experiments:
TAB109 = assay: qHTS profiling for inhibitors of Plasmodium falciparum proliferation (AID 504749);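 further: 0% = DMSO vehicle and full inhibition = artemisinin control; nearly all actives have a fitted effect of over 60% in size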; conditions: P. falciparum in erythrocytes, SYBR Green DNA, 72 h; series mostly up to 28.7 µM
In short: (§1)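 Three-day growth assay of blood-stage parasites in erythrocytes (0.3% parasitemia, 2.5% hematocrit) at 37 C, 5% CO2, quantified by SYBR Green DNA staining after overnight detergent lysis.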

TAB113 = assay: as above; conditions: P. falciparum in erythrocytes, SYBR Green DNA, 72 h; series mostly up to 28.7 µM
In short: as §1

TAB165 = assay: as above; conditions: P. falciparum in erythrocytes, SYBR Green DNA, 72 h; series mostly up to 28.7 µM
In short: as §1

W2 = assay: as above; conditions: P. falciparum in erythrocytes, SYBR Green DNA, 72 h; series mostly up to 28.7 µM
In short: as §1

CRL-7250 = normal cell line; assay: Cytotoxic Profiling of Annotated Libraries Using Quantitative High-Throughput Screening (AID 1296008); conditions: Five cell lines viability, CellTiter-Glo ATP luminescence, 48-72 h; max response: hits give low values; further: nearly all actives have a fitted effect of over 60% in size; on max response: on the % scale 0 is the no-effect control and ±100 the full control effect
In short: (§2)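 Cytotoxicity was measured as CellTiter-Glo ATP luminescence, read after 10 min at room temperature. Compound treatment of the cells lasted 48 or 72 hr at 37 degrees Celsius in a qHTS format.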

HEK293 = assay: as above; conditions: Five cell lines viability, CellTiter-Glo ATP luminescence, 48-72 h; max response: hits give low values
In short: as §2

HaCat [1] = assay: as above; conditions: Five cell lines viability, CellTiter-Glo ATP luminescence, 48-72 h; max response: hits give low values
In short: as §2

KB-3-1 = assay: as above; conditions: Five cell lines viability, CellTiter-Glo ATP luminescence, 48-72 h; max response: hits give low values
In short: as §2

NIH3T3 [2] = assay: as above; conditions: Five cell lines viability, CellTiter-Glo ATP luminescence, 48-72 h; max response: hits give low values
In short: as §2

HACAT [3] = assay: qHTS assay to identify novel small-molecules to repurpose for Merkel cell carcinoma treatment (AID 1296009); conditions: MCC and control cell lines, CellTiter-Glo viability, 72 h; at 44.8 µM (top of the series) unless noted; further: nearly all actives have a fitted effect of over 60% in size
In short: (§3)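 After compound transfer in DMSO, plates were kept 72 hr at 37 degree celsius. Luminescent ATP signal from CellTiter-Glo served as viability measure, normalized against DMSO and no-cell controls.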

HEK293T = assay: as above; conditions: MCC and control cell lines, CellTiter-Glo viability, 72 h; at 44.8 µM (top of the series) unless noted
In short: as §3

MCC-13 = assay: as above; conditions: MCC and control cell lines, CellTiter-Glo viability, 72 h; series mostly up to 46 µM
In short: as §3

MCC-26 = assay: as above; conditions: MCC and control cell lines, CellTiter-Glo viability, 72 h; series mostly up to 46 µM
In short: as §3

MKL-1 = assay: as above; conditions: MCC and control cell lines, CellTiter-Glo viability, 72 h; series mostly up to 46 µM
In short: as §3

MKL-2 = assay: as above; conditions: MCC and control cell lines, CellTiter-Glo viability, 72 h; series mostly up to 46 µM
In short: as §3

NIH3T3 [4] = assay: as above; conditions: MCC and control cell lines, CellTiter-Glo viability, 72 h; at 44.8 µM (top of the series) unless noted
In short: as §3

UISO = assay: as above; conditions: MCC and control cell lines, CellTiter-Glo viability, 72 h; series mostly up to 46 µM
In short: as §3

WaGa = assay: as above; conditions: MCC and control cell lines, CellTiter-Glo viability, 72 h; series mostly up to 46 µM
In short: as §3

C33A = assay: Primary qHTS to identify gynecologic anti-cancer compounds using libraries of approved drugs and bioactive compounds (AID 1345084); conditions: Gynecologic cancer cell panel viability, ATPlite luminescence, 48 h; series mostly up to 57.5 µM; further: on the % scale 0 is the no-effect control and ±100 the full control effect; nearly all actives have a fitted effect of over 55% in size
In short: (§4)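 48 h compound exposure at 37 C, 5% CO2; five-point qHTS. ATPlite luminescence readout of cell ATP.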

CAOV3 = assay: as above; conditions: Gynecologic cancer cell panel viability, ATPlite luminescence, 48 h; series mostly up to 57.5 µM
In short: as §4

CCC(=O)c1ccc(O)cc1
inactive: Potency (TAB109) | Potency (TAB113) | Potency (TAB165) | Potency (W2) | max response (CRL-7250) 4.24% | outcome (HEK293) | outcome (HaCat [1]) | max response (KB-3-1) 5.91% | outcome (NIH3T3 [2]) | outcome (HACAT [3]) | outcome (HEK293T) | Potency (MCC-13) | Potency (MCC-26) | Potency (MKL-1) | Potency (MKL-2) | outcome (NIH3T3 [4]) | Potency (UISO) | Potency (WaGa) | Potency (C33A)

COc1cc2[nH]c(=O)[nH]c(=O)c2cc1OC
inactive: Potency (TAB109) | Potency (TAB113) | Potency (TAB165) | Potency (W2) | outcome (CRL-7250) | outcome (HEK293) | outcome (HaCat [1]) | max response (KB-3-1) 35.7% | max response (NIH3T3 [2]) 2.37% | outcome (HACAT [3]) | outcome (HEK293T) | Potency (MCC-13) | Potency (MCC-26) | Potency (MKL-1) | Potency (MKL-2) | Potency (UISO) | Potency (WaGa) | Potency (C33A) | Potency (CAOV3)

Cc1ncc([N+](=O)[O-])n1CC(O)CCl (stereo not given)
inactive: max response (CRL-7250) 0.168% | outcome (HEK293) | outcome (HaCat [1]) | max response (KB-3-1) 18% | max response (NIH3T3 [2]) -5.9% | outcome (HACAT [3]) | outcome (HEK293T) | Potency (MCC-13) | Potency (MCC-26) | Potency (MKL-1) | Potency (MKL-2) | Potency (UISO) | Potency (WaGa) | Potency (C33A)

Cc1cccc(C)c1NC(=O)CN(CC(=O)O)CC(=O)O
inactive: Potency (TAB109) | Potency (TAB113) | Potency (TAB165) | max response (CRL-7250) 0.46% | outcome (HEK293) | outcome (HaCat [1]) | max response (KB-3-1) 2.9% | max response (NIH3T3 [2]) -7.57% | outcome (HACAT [3]) | outcome (HEK293T) | Potency (MCC-13) | Potency (MCC-26) | Potency (MKL-1) | Potency (MKL-2) | Potency (UISO) | Potency (WaGa) | Potency (C33A) | Potency (CAOV3)

CC1=C(C/C=C(\C)CCC[C@H](C)CCC[C@H](C)CCCC(C)C)C(=O)c2ccccc2C1=O
inactive: max response (CRL-7250) 1.2% | outcome (HEK293) | outcome (HaCat [1]) | max response (KB-3-1) -12.7% | max response (NIH3T3 [2]) 1.11% | outcome (HACAT [3]) | outcome (HEK293T) | Potency (MCC-13) | Potency (MCC-26) | Potency (MKL-1) | Potency (MKL-2) | Potency (UISO) | Potency (WaGa) | Potency (C33A)

CC1(C)CO[C@@H](CC(=O)O)CN1
inactive: Potency (TAB109) | Potency (TAB113) | Potency (TAB165) | Potency (W2) | outcome (CRL-7250) | outcome (HEK293) | outcome (HaCat [1]) | max response (KB-3-1) 9.26% | max response (NIH3T3 [2]) -2.92% | outcome (HACAT [3]) | outcome (HEK293T) | Potency (MCC-13) | Potency (MCC-26) | Potency (MKL-1) | Potency (MKL-2) | Potency (UISO) | Potency (WaGa) | Potency (C33A)

Oc1cccc(O)c1
inactive: Potency (TAB109) | Potency (TAB113) | Potency (TAB165) | Potency (W2) | max response (CRL-7250) -6.09% | outcome (HEK293) | outcome (HaCat [1]) | max response (KB-3-1) -21.4% | outcome (NIH3T3 [2]) | outcome (HACAT [3]) | outcome (HEK293T) | Potency (MCC-13) | Potency (MCC-26) | Potency (MKL-1) | Potency (MKL-2) | outcome (NIH3T3 [4]) | Potency (UISO) | Potency (WaGa) | Potency (C33A)

O=S(=O)(O)NC1CCCCC1
inactive: Potency (TAB109) | Potency (TAB113) | Potency (TAB165) | max response (CRL-7250) -7.57% | outcome (HEK293) | outcome (HaCat [1]) | max response (KB-3-1) -17.7% | max response (NIH3T3 [2]) 1.01% | outcome (HACAT [3]) | outcome (HEK293T) | Potency (MCC-13) | Potency (MCC-26) | Potency (MKL-1) | Potency (MKL-2) | Potency (UISO) | Potency (WaGa) | Potency (C33A) | Potency (CAOV3)

OC[C@H]1O[C@@H](O[C@@H]2[C@@H](CO)O[C@](O)(CO)[C@H]2O)[C@H](O)[C@@H](O)[C@H]1O
inactive: max response (CRL-7250) -1.41% | outcome (HEK293) | outcome (HaCat [1]) | max response (KB-3-1) -20% | max response (NIH3T3 [2]) 4.19% | outcome (HACAT [3]) | outcome (HEK293T) | Potency (MCC-13) | Potency (MCC-26) | Potency (MKL-1) | Potency (MKL-2) | Potency (UISO) | Potency (WaGa) | Potency (C33A) | Potency (CAOV3)

NC(CSCC(=O)O)C(=O)O (stereo not given)
inactive: Potency (TAB109) | Potency (TAB113) | Potency (TAB165) | Potency (W2) | outcome (CRL-7250) | outcome (HEK293) | outcome (HaCat [1]) | max response (KB-3-1) -5.75% | outcome (NIH3T3 [2]) | outcome (HACAT [3]) | outcome (HEK293T) | Potency (MCC-13) | Potency (MCC-26) | Potency (MKL-1) | Potency (MKL-2) | outcome (NIH3T3 [4]) | Potency (UISO) | Potency (WaGa) | Potency (C33A)

CC(O)CN(CCN(CC(C)O)CC(C)O)CC(C)O (stereo not given)
inactive: Potency (TAB109) | Potency (TAB113) | Potency (TAB165) | Potency (W2) | max response (CRL-7250) 4.33% | outcome (HEK293) | outcome (HaCat [1]) | max response (KB-3-1) -16.3% | outcome (NIH3T3 [2]) | outcome (HACAT [3]) | outcome (HEK293T) | Potency (MCC-13) | Potency (MCC-26) | Potency (MKL-1) | Potency (MKL-2) | outcome (NIH3T3 [4]) | Potency (UISO) | Potency (WaGa) | Potency (C33A) | Potency (CAOV3)

CCC(=O)Nc1ccc(O)cc1
inactive: Potency (TAB109) | Potency (TAB113) | Potency (TAB165) | Potency (W2) | max response (CRL-7250) -0.238% | outcome (HEK293) | outcome (HaCat [1]) | max response (KB-3-1) 18.3% | max response (NIH3T3 [2]) 0.658% | outcome (HACAT [3]) | outcome (HEK293T) | Potency (MCC-13) | Potency (MCC-26) | Potency (MKL-1) | Potency (MKL-2) | Potency (UISO) | Potency (WaGa) | Potency (C33A) | Potency (CAOV3)

O=C(O)c1ccccn1
inactive: Potency (TAB109) | Potency (TAB113) | Potency (TAB165) | Potency (W2) | max response (CRL-7250) -6.73% | outcome (HEK293) | outcome (HaCat [1]) | max response (KB-3-1) -2.2% | outcome (NIH3T3 [2]) | outcome (HACAT [3]) | outcome (HEK293T) | Potency (MCC-13) | Potency (MCC-26) | Potency (MKL-1) | Potency (MKL-2) | outcome (NIH3T3 [4]) | Potency (UISO) | Potency (WaGa) | Potency (C33A) | Potency (CAOV3)

CCCc1c(OCCCCc2nn[nH]n2)ccc(C(C)=O)c1O
inactive: Potency (TAB109) | Potency (TAB113) | Potency (TAB165) | max response (CRL-7250) -1.12% | outcome (HEK293) | outcome (HaCat [1]) | max response (KB-3-1) -12.2% | max response (NIH3T3 [2]) 2.45% | outcome (HACAT [3]) | outcome (HEK293T) | Potency (MCC-13) | Potency (MCC-26) | Potency (MKL-1) | Potency (MKL-2) | Potency (UISO) | Potency (WaGa) | Potency (C33A) | Potency (CAOV3)

From PubChem BioAssay (NCATS)
